# RECQ1 inh-1: qHTS Assay for Inhibitors of RecQ-Like Dna Helicase 1 (RECQ1); Potency, µM (top dose mostly 57.3 µM), for the others: at the highest dose activity, negative = inhibition, usual class: inhibitors; RECQ1 DNA unwinding, red fluorescence kinetic read; 240,000 compounds, 0.54% hits; ATP-dependent DNA helicase Q1 (Homo sapiens), P46063;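 note: plate controls were vehicle for no effect and no enzyme for full effect; nearly all actives have a fitted effect of over 30% in size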
# Target sequence (P46063 whole entry, looked up): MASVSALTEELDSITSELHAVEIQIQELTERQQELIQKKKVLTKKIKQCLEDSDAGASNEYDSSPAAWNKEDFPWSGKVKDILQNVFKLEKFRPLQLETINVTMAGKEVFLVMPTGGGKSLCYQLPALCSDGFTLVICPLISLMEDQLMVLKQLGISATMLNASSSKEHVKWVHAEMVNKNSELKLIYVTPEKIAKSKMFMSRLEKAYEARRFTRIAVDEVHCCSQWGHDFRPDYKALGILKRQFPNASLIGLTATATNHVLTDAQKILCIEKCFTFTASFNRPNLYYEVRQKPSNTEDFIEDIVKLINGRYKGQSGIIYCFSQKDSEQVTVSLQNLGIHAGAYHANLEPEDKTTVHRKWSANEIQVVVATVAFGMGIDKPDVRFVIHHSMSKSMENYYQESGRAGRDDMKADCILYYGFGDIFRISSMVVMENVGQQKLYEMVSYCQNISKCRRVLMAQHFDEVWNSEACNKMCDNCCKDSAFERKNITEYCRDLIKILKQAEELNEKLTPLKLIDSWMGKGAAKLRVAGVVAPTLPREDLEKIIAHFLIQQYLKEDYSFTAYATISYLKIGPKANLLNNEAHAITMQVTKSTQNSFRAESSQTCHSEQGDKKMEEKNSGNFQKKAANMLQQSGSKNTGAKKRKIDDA
#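 50 nM RECQ1T1 preincubated 15 min with compound in Tris pH 8.0 buffer with MgCl2, DTT, Tween-20 and 2.5 ug/ml poly(dI-dC); started with 200 nM TAMRA/BHQ-2 forked duplex and 2 mM ATP. Unwinding read as fluorescence (525/598 nm), two reads 2 h apart.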
# APE1 inh: qHTS Assay for Inhibitors of the Human Apurinic/apyrimidinic Endonuclease 1 (APE1); recombinant APE1, TAMRA/BHQ-2 abasic DNA cleavage fluorescence; 350,000 compounds, 0.35% hits; Potency, µM (titrated, usually from 65.8 µM), inactives show top-dose activity change, negative = inhibition, usual class: inhibitors; AID 2517, 2012;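 note: plate controls were vehicle for no effect and reference inhibitor for full effect; nearly all actives have a fitted effect of over 55% in size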
#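 APE1 at 0.75 nM preincubated 15 min at room temperature with compound. Reaction then started with 50 nM double-stranded THF-abasic substrate labelled with TAMRA/BHQ-2, and 525/598 nm fluorescence read kinetically. Activity taken as third-minus-first read difference, normalized to DMSO and NSC13755 controls.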
# WRN inhibitor: qHTS for Inhibitors of WRN Helicase; Bifunctional 3'-5' exonuclease/ATP-dependent helicase WRN (Homo sapiens), Q14191; WRN helicase unwinding, fluorescent forked duplex, kinetic; Potency, µM (series often up to 114 µM), for the others: at the highest dose activity change, negative = inhibition, usual class: inhibitors; 360,000 compounds, 0.46% hits; note: nearly all actives have a fitted effect of over 55% in size
#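 Fluorescence dequenching readout, ex 525 nm/em 598 nm, kinetic mode: forked duplex DNA (100 nM final) with adjacent fluorophore and quencher unwound by WRN (20 nM final) with 2 mM ATP. Compound preincubation 15 min, room temperature.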
# BLM helicase inh: qHTS Assay for Inhibitors of Bloom's syndrome helicase (BLM). RecQ-like DNA helicase BLM (Homo sapiens), P54132. recombinant BLM DNA unwinding, fluorescence dequenching. Potency, µM (highest dose often 56.1 µM), inactives show at the highest dose activity change, negative = inhibition, hits mostly inhibitors. 350,000 compounds, 0.2% hits;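 note: plate controls were vehicle for no effect and no enzyme for full effect; nearly all actives have a fitted effect of over 35% in size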
# TR SRC2 fluor cs: Total Fluorescence Counterscreen for Inhibitors of the Interaction of Thyroid Hormone Receptor and Steroid Receptor Coregulator 2; TRb/SRC2 Texas Red total fluorescence interference; Potency, µM (doses to about 106 µM), inactives show at the top dose fluorescence change, negative = quenching; 280,000 compounds, 0.29% hits; active = well fitted curve in either direction with a large enough effect; inconclusive = small, poorly fitted or top-dose-only effect
#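 Flags fluorescent or light-absorbing compounds by total fluorescence, S + 2P, at 555 nm excitation and 632 nm emission. Mixture: 20 nM Texas Red SRC2 peptide, 0.6 uM human TRb LBD, 1 uM T3, 5% DMSO; compound exposure 5 h at ambient temperature.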
# TRb SRC2 PPI: qHTS for Inhibitors of the Interaction of Thyroid Hormone Receptor and Steroid Receptor Coregulator 2; Thyroid hormone receptor beta (Homo sapiens), P10828; TRbeta-SRC2 peptide binding, fluorescence polarization; receptor liganded with 1 µM T3; Potency, µM (titrated, usually from 106 µM), inactives show at the highest dose activity change, negative = inhibition, usual class: inhibitors; 280,000 compounds, 0.065% hits;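 note: plate controls were bound peptide for no effect and peptide without receptor for full effect; nearly all actives have a fitted effect of over 50% in size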
#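 Quantitative HTS by FP: 0.6 uM TRb LBD, 20 nM labeled SRC2 20-mer, 1 uM T3, 5% DMSO; 5 hr ambient incubation; % activity per concentration and potencies from concentration series.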
# RECQ1 conf: Confirmation qHTS Assay for Inhibitors of RecQ-Like Dna Helicase 1 (RECQ1) | shares compounds with RECQ1 inh-1 | RECQ1 helicase DNA unwinding, fluorescence | Potency, µM (doses to about 229 µM), for the others: at the top dose activity change, negative = inhibition, usual class: inhibitors | 610 compounds, 28% hits | AID 2708, 2010; note: nearly all actives have a fitted effect of over 45% in size
# RECQ1 ADP FP: Counterscreen for RECQ1 Inhibitors: ADP Fluorescence Polarization Displacement Assay | ADP fluorescence polarization displacement counterscreen | 530 compounds, 27% hits | AID 2711, 2010 | Potency, µM (series often up to 228 µM), for the others: at the highest dose activity change, negative = inhibition, usual class: inhibitors | shares compounds with RECQ1 inh-1; note: nearly all actives have a fitted effect of over 45% in size
# RECQ1 inh-2: Confirmation qHTS Assay for Inhibitors of RecQ-Like Dna Helicase 1 (RECQ1) - Round 2 Cherry Picks | Potency, µM (series often up to 119 µM), without a hit: at the highest dose activity, negative = inhibition, actives largely listed as inhibitors | recombinant RECQ1 DNA unwinding, red fluorescence | AID 504841, 2011 | 1,100 compounds, 15% hits | shares compounds with RECQ1 inh-1; note: nearly all actives have a fitted effect of over 50% in size
# Numbers without * were called inactive; i = inactive; ? = inconclusive; nt = no result shown; [ ] = another dose, or the depositor's remark. Most compounds without a hit are left out; they make up all but 0.91% or so of the library. Unless noted, calls come from the whole dose curve; as a rule, active = well fitted curve in the direction sought with a large enough effect; inconclusive = small, poorly fitted or top-dose-only effect, or another doubt; inactive = no such curve, though single readings can be large; an effect the other way counts as inactive or inconclusive. Unless noted, % is set by controls: 0 for no effect and ±100 for the full control effect; potency is the fitted concentration of half-maximal effect.
SMILES,RECQ1 inh-1,APE1 inh,WRN inhibitor,BLM helicase inh,TR SRC2 fluor cs,TRb SRC2 PPI,RECQ1 inh-2,others
COc1ccc2c(c1)Cc1sc(NC(=O)c3cccs3)nc1-2,?,-13%,0%,-20%,-6%,?,17%,
C1=C/CC/C=C/CC/C=C/CC/1,nt,nt,nt,nt,-4%[201 µM],-12%[201 µM],nt,
CCOC(=O)C1CCN(C(=O)Cn2c(=O)oc3cc(S(=O)(=O)N4CCC(C)CC4)ccc32)CC1,nt,nt,nt,-1%,-2%,8%,nt,
Cc1cnc(N=Nc2ccccc2)[nH]1,nt,nt,1%,nt,nt,nt,nt,
COc1ccc(N2CCN(c3ncnc4c3[nH]c3ccccc34)CC2)cc1,-4%,0%,-3%,0%,-2%,-20%,nt,
COc1ccccc1C(=O)N=Nc1c(O)[nH]c2ccc([N+](=O)[O-])cc12,-7%,2%,-13%,-7%,-8%,-5%,nt,
O=C1N/C(=N/NC(=O)c2cccc3ccccc23)S/C1=C\c1ccccc1OCc1ccccc1,?,10%,56µM*,-26%,-4%,-2%,?,
CC(=O)c1sc2nc(-c3ccco3)ccc2c1N,3.5µM*,3.2µM*,?,?,?,-4%,-21%,
OC(COc1ccc(Cl)cc1)CN1CCN(c2cccc(Cl)c2)CC1 (stereo unspecified),35µM*,10%,11%,-12%,-2%,9%,?,
COc1ccc(CCNC(=O)Cn2nc(C)n3nc(-c4ccccc4)cc3c2=O)cc1OC,nt,39%,6%,-8%,nt,nt,nt,
Cc1ccc(S(=O)(=O)NC2=NCN(CCOC(=O)c3ccccc3)CN2)cc1,32µM*,3%,6%,3%,0%,2%,1%,
CCOC(=O)C1=C(O)/C(=C/c2cc(OC)c(O)c(OC)c2)SC1=Nc1ccc(OC)cc1,14µM*,?,-11%[11.6 µM],-6%,-5%,0%,?,
CCOc1ccc2oc(-c3ccccc3)c(C(=O)O)c2c1,?,8%,0%[57.1 µM],-1%,-2%,7%,-7%,
Cc1ccc(N2CCN(C(=O)Cn3ncc4c([nH]c5ccc(C)cc54)c3=O)CC2)c(C)c1,nt,nt,nt,1%,2%,-3%,nt,
Cc1ccc(SCC(=O)Nc2cccc(C)c2)cc1,25µM*,-2%,-10%,0%,-1%,0%,-12%,
Cc1ccc(CNC(=O)C(Cc2ccccc2)NS(=O)(=O)c2ccc3c(c2)CCC(=O)N3)cc1 (stereo unspecified),-4%,-2%,-11%,0%,-3%,-2%,nt,RECQ1 conf=-6%;RECQ1 ADP FP=11%
O=C(CSc1ccc(-c2ccco2)nn1)NCCc1ccccc1,40µM*,?,1%[57.1 µM],-26%,-2%,2%,-14%,
COc1ccc(CCNC(=O)c2ccc3c(c2)ncn3-c2ccc(C(C)C)cc2)cc1OC,nt,nt,nt,-9%,0%,-8%,nt,
Cc1ccc(NC(=O)CN2C(=O)S/C(=C\c3cc(C)n(-c4ccc(C(=O)O)cc4)c3C)C2=O)cc1,?,4%,-10%,-10%,-2%,12%,?,
CCCCc1nn2c(=O)cc(COC(=O)c3ccc(NC(=O)C4CCCCC4)cc3)nc2s1,nt,nt,nt,-4%,0%,1%,nt,
CCCCCC1NC(=O)NC1CCCCCC(=O)O (stereo unspecified),-16%,-7%,10%,-1%,-1%,-7%,nt,
O=C(COC(=O)C1CC(=O)N(Cc2ccccc2)C1)c1ccc(Br)cc1 (stereo unspecified),-11%,?,9%,1%,-3%,0%,nt,
COc1ccc(OC)c(-c2csc(NC(=O)Cn3[nH]c(=O)c4ccccc4c3=O)n2)c1,28µM*,-4%,-13%[11.6 µM],-11%,-4%,13%,?,
CCN(CC)S(=O)(=O)c1ccc(N2CCOCC2)c(NC(=O)c2c3c(nc4ccccc24)CCC3)c1,16µM*,?,-26%,-19%,-11%,-3%,?,
Cn1c(=O)c2cc(NC(=S)NC3CCCCC3)ccc2n1Cc1ccc(Cl)cc1,nt,nt,1%,nt,nt,nt,nt,
O=C(NCc1ccco1)/C(=C\c1ccc(F)cc1)NC(=O)c1ccco1,nt,1%,10%,2%,nt,nt,nt,
CCOCc1c(C(=O)OCC(=O)Nc2ccccc2C(N)=O)oc2ccccc12,nt,-4%,3%,nt,nt,nt,nt,
Cc1ccc(-c2nc(CCNC(=O)C(=O)Nc3ccc(C)c(Cl)c3)cs2)cc1,nt,nt,nt,1%,3%,1%,nt,
NS(=O)(=O)c1ccc(-c2ccc(/C=N/NC(=O)c3ccccc3O)o2)cc1,21%,2%,-11%,-1%,-3%,4%,nt,
Cn1c(C(O)C(O)c2ccccc2)nc2ccccc21 (stereo unspecified),11%,22%,10%,1%,-1%,-1%,nt,
